PLCb3 inh = inhibitors of human phospholipase C beta3. Q01970. Purified PLC-beta3, fluorogenic substrate, fluorescence. inhibition, % at 12.2 µM. hit rate 0.18% among 370,000. AID 720704; in the data active means inhibition above about 11%;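 further: 0% = median of compound wells on plate and 100% = full blocker control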
Rce1 inhib = inhibitors of yeast Ras-converting enzyme; Q03530; hit rate 0.27% among 290,000; yeast membranes, quenched prenylated peptide cleavage fluorescence; calls only; AID 2563;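 active means fall in fluorescence gain of 50% or more versus controls, with final raw signal at or below 3038400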;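 further: plate controls were neutral control wells for no effect and wells lacking membranes for full effect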
PLCg1 inh = inhibitors of human phospholipase C gamma1; purified PLC-gamma1, fluorogenic substrate, fluorescence; P19174; inhibition, % at 12.2 µM; hit rate 0.84% among 370,000; in the data active means inhibition above about 9.5%
PfM18AAP inh-1 = blocks P. falciparum M18 aspartyl aminopeptidase; AID 1822; inhibition, % at 7.35 µM; hit rate 1.2% among 290,000; recombinant PfM18AAP, H-Glu-NHMec fluorogenic cleavage;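 active means inhibition above the campaign mean inhibition over all tested compounds plus 3 SD, cut at about 28% in these data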;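 further: 0% = plate median of test compound wells and 100% = 2 mM ZnCl2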
NPR2 activator = GC-B (human) receptor activation; activation, % at 10 µM; hit rate 0.11% among 370,000; P20594; AID 1920062; HEK293-GC-B cells, CNP EC30, cGMP TR-FRET; 0% at EC30 CNP, 100% saturating CNP;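 active means activation at 10 µM reaching about 35% in either raw or pattern-adjusted values, limit read from the data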
GC-A act = GC-A (human) enzyme activation | P16066 | HEK293 GC-A cells, cGMP TR-FRET, EC30 ANP; 0% at EC30 ANP, 100% saturating ANP | activation, % at 10 µM | hit rate 0.14% among 370,000; in the data active means activation above about 40%
PfM18AAP inh-2 = PfM18AAP inhibition, confirmation; shares compounds with PfM18AAP inh-1; recombinant PfM18AAP, H-Glu-NHMec fluorogenic cleavage; inhibition, % at 7.35 µM; hit rate 28% among 2,400; AID 2170;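 active means mean inhibition over replicate wells above the hit cutoff set for the earlier primary screen, cut at about 29% in these data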;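 further: 0% = median of test compound wells and 100% = 2 mM ZnCl2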
CTSL1 counter = counter-screen for PFM18AAP inhibitors: confirmation of human cathepsin L inhibitors; inhibition, % at 5.96 µM; purified cathepsin L1, Z-Leu-Arg-MCA fluorescence; shares compounds with PfM18AAP inh-1; 2,400 tested, under 10 active;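 active means average inhibition across replicates above the hit cutoff set in the earlier primary screen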;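 further: 0% = median of test compound wells and 100% = Z-Phe-Ala-diazomethylketone 1 µM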
The depositor's hits bear a star; i = inactive; · = not tested or not shown. This is a sample that favours compounds with a hit; in the whole collection about 2.2% have one here.

SMILES | PLCb3 inh | Rce1 inhib | PLCg1 inh | PfM18AAP inh-1 | NPR2 activator | GC-A act | PfM18AAP inh-2 | CTSL1 counter
O=[N+]([O-])c1cc([N+](=O)[O-])c2cccnc2c1Oc1ccccc1O | 0 | i | -1 | 84* | 1 | 1 | 60* | 4
O=C1Nc2ccccc2/C1=C/c1ccc([N+](=O)[O-])cc1 | -7 | i | 4 | 35* | -3 | -9 | -2 | -2
Cc1cccc(-n2c(Cc3ccccc3)n[nH]c2=S)c1 | -4 | i | 0 | 34* | 0 | 9 | -5 | -13
O=C(Oc1ccc(C(=S)N2CCCCC2)cc1)c1ccccc1 | -4 | i | 0 | 37* | 6 | -4 | 5 | 2
O=C(NNc1cccc(Cl)n1)Nc1ccccc1 | 0 | i | 1 | 59* | 0 | -1 | 43* | 0
C=CC[C@H](CC(=O)N(CCO)Cc1ccccc1)C(=O)N[C@@H](COC(=O)[C@H](CC=C)CC(=O)OC(C)(C)C)Cc1c[nH]c2ccccc12 | 3 | · | -3 | · | -7 | -8 | · | ·
Cc1ccc(-c2c(NC(=O)C3CC3)nc3ncccn23)cc1 | i | · | i | · | 0 | 1 | · | ·
COC(=O)c1cn(-c2ccccc2)nc1-c1ccccc1 | 2 | i | -4 | -7 | -7 | -1 | · | ·
O=C(Nc1ccc2c(c1)OCO2)N1CCC(c2nc3ccc(Cl)cc3[nH]2)CC1 | 0 | · | -2 | · | -8 | -2 | · | ·
CC(C)(C)Cc1nnc(NC(=O)CSc2ccccc2)s1 | -5 | i | -3 | 40* | 6 | 5 | 20 | 2
Oc1ccc(N2CCN(c3ncnc4sc(-c5ccccc5)cc34)CC2)cc1 | -36 | i | -17 | 44* | -1 | 4 | 10 | 0
COc1cccc(N=Nc2c(N)[nH][nH]c2=O)c1 | 3 | i | 3 | 13 | -14 | -15 | · | ·
COc1ccc(C(=O)OCC(=O)NC(=O)NC2CCCC2)cc1OC | 0 | · | 0 | · | -2 | -3 | · | ·
CC(C)Cn1c2ccccc2c2cc(C(=O)O)ccc21 | -29 | i | -9 | 55* | 3 | -4 | -43 | 1
COc1ccc(C2CC(c3ccc(Br)cc3)=NN2C(=S)Nc2ccccc2)cc1 (stereo not given) | -1 | i | 2 | 42* | -2 | 1 | -20 | 9
C=CCN(C)C(C#Cc1ccccc1)Cc1ccccc1 (stereo not given) | -2 | · | 0 | · | -9 | -1 | · | ·
CN(C)c1ccc(-c2nc3cnccn3c2Nc2ccc3c(c2)OCCO3)cc1 | -128 | i | -89 | -5 | 1 | 9 | · | ·
CCN(CC)C(=O)c1csc(Nc2cccc3ccccc23)n1 | -14 | i | -8 | 32* | 3 | 6 | -18 | 4
CN1CCN(C(=O)c2sc(=S)n(-c3ccccc3)c2N)CC1 | 4 | i | 0 | 49* | 0 | 3 | 17 | 6
O=C(NNc1nc2ccccc2o1)c1ccccc1 | -7 | i | 2 | 41* | 4 | 1 | 0 | 0
CC(=O)N1CCc2cc(S(=O)(=O)NC3CCN(C(=O)CCl)CC3)ccc21 | 0 | · | -3 | · | 5 | 1 | · | ·
CCCNC(=O)CSc1n[nH]c(=O)n1CCc1ccccc1 | -3 | i | 0 | -7 | 1 | 3 | · | ·
CCNC(=S)NNC(=O)CSc1nc2ccccc2n1C | -6 | i | -1 | 32* | -3 | 5 | 2 | -1
O=C(NNc1cccc(Cl)n1)Nc1cccc(Cl)c1 | 4 | i | 6 | 52* | -8 | -3 | 49* | 2
COc1ccc(/C=C(/C#N)S(=O)(=O)c2ccc(C)cc2)cc1 | 0 | i | 1 | -1 | 1 | -2 | · | ·
SMILES | PLCb3 inh | Rce1 inhib | PLCg1 inh | PfM18AAP inh-1 | NPR2 activator | GC-A act | PfM18AAP inh-2 | CTSL1 counter
CCN1C(=O)/C(=C2/SC(C)=C(C)N2CC)SC1=S | -2 | i | -3 | 38* | 5 | -4 | -31 | 0
CN1CCN(C(=S)c2ccc(N(C)C)cc2)CC1 | 4 | i | 1 | 40* | 2 | 2 | 10 | 1
O=C(Nn1c(O)c(C=C2N=c3ccccc3=N2)sc1=S)c1ccccc1 | -49 | i | -37 | 56* | 0 | 4 | -4 | -2
O=S1(=O)C=CCN1Cc1cn(Cc2ccc(F)cc2)nn1 | 3 | · | 2 | · | -2 | -1 | · | ·
COc1cccc(/C=N/c2sc(Cc3ccccc3)c(C)c2C(N)=O)c1O | -164 | i | -147 | 34* | 1 | 7 | -24 | -5
CCCCCCCCS(=O)C1CCS(=O)(=O)C1 (stereo not given) | -1 | i | -3 | 1 | 11 | 3 | · | ·
Cc1cccnc1Nc1nc(-c2ccc(O)cc2)cs1 | 2 | · | 1 | 34* | 2 | -1 | 30* | 3
COc1cc(/C=N/Nc2nncn2N)ccc1OCc1c(C)no[n+]1[O-] | 0 | i | 9 | 51* | -8 | -3 | -6 | 5
CN1CCN(C(=S)c2ccc(Br)cc2)CC1 | 3 | i | -1 | 47* | 0 | 6 | 6 | -1
COc1ccccc1N(CC(=O)Nc1ccccc1C(=O)NC(C)C)S(C)(=O)=O | 2 | i | 2 | -7 | 6 | -5 | · | ·
O=C(NCCN1CCOCC1)c1cccs1 | 1 | i | -2 | 2 | 5 | -2 | · | ·
CC(C)(C)c1ccc(-c2nnc(SCC(=O)Nc3ccc(S(=O)(=O)Nc4nccs4)cc3)n2Cc2ccco2)cc1 | -8 | · | -1 | · | 7 | -2 | · | ·
O=C(NNc1ccccc1[N+](=O)[O-])Nc1cccc(Cl)c1 | -6 | i | 0 | 33* | -1 | -1 | 31* | 0
CCCCN1CCS(=O)(=O)N(Cc2cn(Cc3ccccc3Br)nn2)C(C(=O)OC)C1 (stereo not given) | 0 | · | 1 | · | 1 | -2 | · | ·
O=C(Nc1nc2cc3c(cc2s1)OCCO3)c1cccs1 | -272 | i | -185 | 3 | -8 | 2 | · | ·
CCOC(=O)CN1NC2(CCC(C)CC2)NC1=S (stereo not given) | 1 | i | 5 | 43* | 0 | 0 | -48 | -3
CC(C)c1ccc(NC(=O)O[C@@H]2CC[C@@]34CCCN3C(=O)CCC[C@H]4C2)cc1 | 1 | · | -2 | · | -1 | -7 | · | ·

Assay outcomes: PubChem, several laboratories
